For assay [1], the system named is ECU. Put plainly: qHTS profiling for inhibitors of Plasmodium falciparum proliferation (AID 504749). Also: potency is read from the fitted curve at half-maximal effect. The note with it: P. falciparum in erythrocytes, SYBR Green DNA, 72 h; series mostly up to 28.7 µM. In short, it runs like this: (§1)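 SYBR Green fluorescence (ex 485 nm, em 535 nm) reports parasite DNA after 72 h compound exposure of infected red cells at 0.3% parasitemia, 2.5% hematocrit; signal normalized to 0.29 uM artemisinin and vehicle wells.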

For assay [2], the system named is FAB9. The assay is described as above. The following applies: P. falciparum in erythrocytes, SYBR Green DNA, 72 h; series mostly up to 28.7 µM. The essentials: as §1
Assay [3] has as its system GB4. The assay is described as above. The note with it: P. falciparum in erythrocytes, SYBR Green DNA, 72 h; series mostly up to 28.7 µM. The essentials:
as §1

The subject of assay [4] is HB3. The description is as above. The note with it: P. falciparum in erythrocytes, SYBR Green DNA, 72 h; series mostly up to 28.7 µM. The essentials: as §1
In assay [5] the test system is ICS. The assay is described as above. The note with it: P. falciparum in erythrocytes, SYBR Green DNA, 72 h; series mostly up to 28.7 µM. In short, it runs like this: as §1
The test system of assay [6] is JCK. The description is as above. The following applies: P. falciparum in erythrocytes, SYBR Green DNA, 72 h; series mostly up to 28.7 µM. In short, it runs like this:
as §1

Assay [7] has as its system N140. Described as above. The following applies: P. falciparum in erythrocytes, SYBR Green DNA, 72 h; series mostly up to 28.7 µM. The essentials:
as §1

Assay [8] deals with P93_24. The assay is described as above. The note with it: P. falciparum in erythrocytes, SYBR Green DNA, 72 h; series mostly up to 28.7 µM. In short, it runs like this:
as §1

For assay [9], the system named is P94_40. The assay is described as above. The following applies: P. falciparum in erythrocytes, SYBR Green DNA, 72 h; series mostly up to 28.7 µM. The essentials:
as §1

For assay [10], the system named is PAD. The description is as above. The note with it: P. falciparum in erythrocytes, SYBR Green DNA, 72 h; series mostly up to 28.7 µM. In short, it runs like this: as §1
Assay [11] deals with PC15. Described as above. The following applies: P. falciparum in erythrocytes, SYBR Green DNA, 72 h; series mostly up to 28.7 µM. The essentials: as §1
The subject of assay [12] is PC26. Described as above. The following applies: P. falciparum in erythrocytes, SYBR Green DNA, 72 h; series mostly up to 28.7 µM. The essentials:
as §1

Assay [13] deals with PC49. The assay is described as above. The following applies: P. falciparum in erythrocytes, SYBR Green DNA, 72 h; series mostly up to 28.7 µM. The essentials: as §1
The subject of assay [14] is SC27B. Described as above. The following applies: P. falciparum in erythrocytes, SYBR Green DNA, 72 h; series mostly up to 28.7 µM. The essentials:
as §1

Assay [15] deals with TAB109. Described as above. The following applies: P. falciparum in erythrocytes, SYBR Green DNA, 72 h; series mostly up to 28.7 µM. The essentials:
as §1

Assay [16] concerns TAB113. Described as above. The following applies: P. falciparum in erythrocytes, SYBR Green DNA, 72 h; series mostly up to 28.7 µM. The essentials:
as §1

Assay [17] deals with TAB165. The assay is described as above. The note with it: P. falciparum in erythrocytes, SYBR Green DNA, 72 h; series mostly up to 28.7 µM. In short, it runs like this: as §1
In assay [18] the test system is CRL-7250. In words: Cytotoxic Profiling of Annotated Libraries Using Quantitative High-Throughput Screening (AID 1296008). As to max response: % is scaled to controls: 0 for no effect and ±100 for the full control effect. The note with it: Five cell lines viability, CellTiter-Glo ATP luminescence, 48-72 h; max response: hits give low values. In short, it runs like this:
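Cells exposed to compounds for 48 or 72 hr at 37 degrees Celsius. Viability read as ATP-coupled luminescence with CellTiter-Glo after 10 min at room temperature.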

Assay [19] concerns Dd2. Put plainly: qHTS profiling for inhibitors of Plasmodium falciparum proliferation (AID 504749). Also: potency is read from the fitted curve at half-maximal effect. The note with it: P. falciparum in erythrocytes, SYBR Green DNA, 72 h; series mostly up to 28.7 µM. The essentials: as §1
Assay [20] deals with W2. The assay is described as above. The note with it: P. falciparum in erythrocytes, SYBR Green DNA, 72 h; series mostly up to 28.7 µM. In short, it runs like this:
as §1

Each structure is given as a SMILES string. Where “and” joins values, the source holds several entries; their conditions need not be identical. Equal entries are not always repeated. Results filed as inconclusive are left out. Values without a mark were called inactive. Calls of active or inactive are those of the source. Calls follow the shape of the dose curve; as a rule, active = well fitted inhibition curve with a large enough effect; inconclusive = small, poorly fitted or top-dose-only effect; inactive = flat fitted curve, though single readings scatter.
Also: nearly all actives have a fitted effect of over 60% in size.

On to `CNC1(C)C2CCC(C2)C1(C)C` (stereo not drawn), for which the Potency result in assay [1], in assay [2], in assay [4], in [5], in [6] and in assay [7] was “inactive” each time. Further, the Potency result in assay [8], in assay [9], in [10], in assay [11], in assay [12] and in assay [13] was “inactive” in each case. Also, the Potency result in assay [14], in [15], in assay [16] and in assay [17] was “inactive” throughout. Moreover, the Potency in assay [3] is 10.7 µM (active). In addition, in assay [18], the max response was -2.13%.

On to `CCOC(=O)c1cnc2c(cnn2CC)c1NN=C(C)C`, for which the Potency entry in assay [19], in assay [1], in assay [2], in assay [3], in [4] and in assay [6] was “inactive” each time. The Potency entry in assay [7], in [8], in assay [10], in assay [11], in assay [12] and in assay [13] was “inactive” each time. Also, the Potency result in assay [14], in assay [15], in assay [16] and in [17] was “inactive” throughout. Besides, in assay [18], the max response is 1.67%.

`COC(=O)[C@H]1[C@H]2C[C@@H]3c4[nH]c5cc(OC)ccc5c4CCN3C[C@H]2C[C@@H](OC(=O)c2cc(OC)c(OC)c(OC)c2)[C@@H]1OC`: the Potency was 12.6 µM (active) in assay [19]; 5.01 µM (active) in assay [1]; 13.5 µM (active) in [3]; 11.2 µM (active) in [4]; 3.55 µM (active) in [5]; 3.98 µM (active) in assay [7]. Besides, the Potency was 10 µM (active) in assay [8]; 7.94 µM (active) in [9]; 2 µM (active) in [10]; 11.2 µM (active) in assay [11]; 2.13 µM (active) in [12]; 7.94 µM (active) in assay [13]. The Potency is 7.08 µM (active) in assay [14]; 8.91 µM (active) in assay [15]; 5.62 µM (active) in assay [16]; 3.98 µM (active) in [17]; 3.79 µM (active) in assay [20]. The max response in assay [18] was 0.615% and 0.375%.

For `CCOC(=O)C1=C(C)NC(C)=C(C(=O)OC)C1c1cccc([N+](=O)[O-])c1` (stereo not drawn), the Potency result in assay [2] is “inactive”. The Potency in assay [4] is 11.2 µM (active); in assay [7], 11.2 µM (active); in [9] it was 11.2 µM (active); in assay [14], 12.6 µM (active); in assay [17], 10 µM (active). For the same molecule, in assay [18], the call was inactive.

As for `CCCCNc1c(C(=O)OCC)c(C)nc2c1cnn2CC`, the Potency entry in assay [19], in assay [1], in assay [2], in assay [3], in assay [4] and in [6] was “inactive” each time. Moreover, the Potency result in assay [7], in assay [8], in assay [10], in assay [11], in [12] and in assay [13] was “inactive” in each case. Also, the Potency result in assay [14], in assay [15] and in assay [16] was “inactive” in each case. Further, the max response in [18] is -21.3%.

Take `CCN(CC)CCNC(=O)c1cc(S(C)(=O)=O)ccc1OC`: the Potency result in assay [19], in [1], in [2], in assay [4], in assay [5] and in [6] was “inactive” in each case. For the same molecule, the Potency entry in assay [7], in [8], in assay [9], in assay [10], in assay [11] and in [13] was “inactive” each time. Also, the Potency entry in [14], in [15], in [16] and in assay [17] was “inactive” in each case. The max response in [18] is 1.79%.

For `CN(C)CCCN1c2ccccc2Sc2ccccc21`, the Potency in assay [19] is 3.16 µM (active); in assay [11], 2 µM (active); in assay [20], 0.572 µM (active). In addition, the Potency entry in assay [1], in [2] and in assay [4] was “inactive” each time. In addition, in assay [18], the max response was 0.274%.

Turning to `COCCOC(=O)C1=C(C)NC(C)=C(C(=O)OC(C)C)C1c1cccc([N+](=O)[O-])c1` (stereo not drawn), the Potency result in assay [2] and in assay [13] was “inactive” in each case. For the same molecule, the Potency in assay [5] is 7.08 µM (active); in assay [7] it was 12.6 µM (active); in assay [12], 12 µM (active); in assay [17], 10 µM (active).

With `Cc1nnc(SCC2=C(C(=O)O)N3C(=O)[C@@H](NC(=O)Cn4cnnn4)[C@H]3SC2)s1`, the Potency result in assay [19], in [1], in assay [2], in [3], in [4] and in [5] was “inactive” throughout. Further, the Potency result in assay [6], in [7], in assay [8], in assay [9], in assay [10] and in assay [11] was “inactive” in each case. In addition, the Potency result in assay [12], in assay [13], in [14], in assay [15], in assay [16] and in assay [17] was “inactive” throughout. In addition, the Potency result in [20] is “inactive”.

On to `CC[N+](C)(C)c1cccc(O)c1`, for which the Potency entry in [19], in assay [1], in assay [2], in assay [3], in assay [4] and in [5] was “inactive” in each case. Further, the Potency entry in [6], in [7], in assay [8], in [9], in assay [10] and in assay [11] was “inactive” each time. Moreover, the Potency entry in assay [12], in assay [13], in assay [14], in assay [15], in [16] and in assay [17] was “inactive” each time. Moreover, the Potency result in assay [20] was “inactive”.

`CN(C)C(=O)Oc1ccc[n+](C)c1`: the Potency result in assay [19], in assay [1], in [2], in assay [3], in assay [4] and in assay [5] was “inactive” in each case. Moreover, the Potency entry in [6], in [7], in assay [8], in [9], in assay [10] and in assay [11] was “inactive” throughout. For the same molecule, the Potency entry in [12], in assay [13], in assay [14], in assay [15], in [16] and in assay [17] was “inactive” each time. In addition, the Potency entry in assay [20] is “inactive”.

Source of the values: PubChem BioAssay (NCATS).
